Measurements as given in PubChem BioAssay (EPA / NIEHS).
Values joined by “and” are separate entries in the source; they are usually repeats but may differ in a detail not shown here. Equal values may be shown once. Active and inactive are the calls of the source. The calls were made as follows: active = hit-call score of the fitted dose curve at least 0.9, where 1 is the maximum; inactive = score below 0.9.

Columns and labels:
[1] = ATG_ERE_CIS: Attagene CIS-FACTORIAL HepG2 Assay for Estrogen Response Element (ERE) (AID 2282940); settings: HepG2 ERE cis-reporter, Attagene RNA transcript; actives raise or lower the signal
Summary of the method: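 Cells used were human hepatoma HepG2, transfected with multiple reporter transcription units under cis-regulatory promoters. Reporter mRNA, read 24 h post-dosing via fluorescent RT-PCR products on capillary electrophoresis, was fitted bidirectionally relative to DMSO.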

[2] = ATG_Ets_CIS: Attagene CIS-FACTORIAL HepG2 Assay for human Erythroblast Transformation Specific (ETS) (AID 2282941); settings: HepG2 ETS cis-reporter transcription, actives raise or lower the signal
Summary of the method: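 Cis-regulated reporter mRNA induction in HepG2 (transient transfection), 24 h exposure, RT-PCR plus capillary electrophoresis detection; DMSO serves as negative control and baseline.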

[3] = molecular target: Hepatocyte nuclear factor 3-beta (Homo sapiens) (UniProt Q9Y261); test: ATG_FoxA2_CIS: Attagene CIS-FACTORIAL HepG2 Assay for human Forkhead box A2 (FOXA2) (AID 2282942); settings: HepG2 cis-reporter transcription factor activity, 24 h; actives raise or lower the signal
Summary of the method: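 Transient MRTU transfection of HepG2 liver cells; 24 h treatment; total RNA → oligo(dT) RT → PCR → FAM primer extension → HpaI cut → CE. Bidirectional fit vs DMSO.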

[4] = ATG_GATA_CIS: Attagene CIS-FACTORIAL HepG2 Assay for human GATA Binding Protein (AID 2282944); settings: HepG2 GATA cis-element reporter, Attagene multiplex mRNA; actives raise or lower the signal
Summary of the method: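 Endogenous transcription factor activity was captured through cis-promoter-driven reporters in transfected HepG2 cells. After 24 h exposure, reporter transcripts were quantified by RT-PCR with fluorescent capillary electrophoresis, and responses fitted both directions against DMSO.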

[5] = ATG_GLI_CIS: Attagene CIS-FACTORIAL HepG2 Assay for human Zinc Finger Protein GLI1 (AID 2282945); settings: HepG2, Attagene cis-factorial reporter mRNA, GLI element; actives raise or lower the signal
Summary of the method: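 HepG2 cells transiently transfected with cis-promoter multiplexed reporter units report endogenous transcription factor activity. After 24 h chemical exposure, reporter mRNA was quantified by RT-PCR, 6-FAM labelling, HpaI digestion and capillary electrophoresis, with bidirectional fitting against DMSO.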

[6] = ATG_GRE_CIS: Attagene CIS-FACTORIAL HepG2 Assay for human Glucocorticoid Response Elements (GRE) (AID 2282947); settings: HepG2 GRE cis-reporter, Attagene multiplex mRNA; actives raise or lower the signal
Summary of the method: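 Cells (HepG2) bearing transfected cis-promoter reporter transcription units were treated with chemical for 24 hours. Reporter mRNA was measured via RT-PCR with capillary electrophoresis, and activity was fitted in both directions relative to DMSO.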

[7] = ATG_ISRE_CIS: Attagene CIS-FACTORIAL HepG2 Assay for human Interferon Regulatory Factor 1 (IRF1) binding to an Interferon-Stimulated Response Element (ISRE) (AID 2282948); settings: HepG2 ISRE cis-reporter (Attagene), mRNA transcription readout; actives raise or lower the signal
Summary of the method: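 Multiplexed mRNA reporter readout in human liver HepG2 cells: cis-element-driven reporters transfected, compound added for 24 h, transcripts amplified, fluorescently labelled and sized by capillary electrophoresis; curve fitting bidirectional against DMSO.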

[8] = ATG_M_32_CIS: Attagene CIS-FACTORIAL HepG2 Assay for M32 Transcription Factor (Internal Marker) (AID 2282949); settings: HepG2 Attagene cis-factorial M32 reporter, mRNA; actives raise or lower the signal;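 also: background control marker of the multiplexed CIS panel rather than a real target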
Summary of the method: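 HepG2 human liver cells transiently transfected with cis-promoter-driven multiple reporter transcription units, dosed 24 h. Reporter mRNA quantified by RT-PCR, FAM-labelled primer extension, HpaI digest and capillary electrophoresis; bidirectional fit versus DMSO baseline.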

[9] = ATG_M_06_CIS: Attagene CIS-FACTORIAL HepG2 Assay for M06 Transcription Factor (Internal Marker) (AID 2282950); settings: HepG2 Attagene CIS-FACTORIAL M06 internal marker reporter; actives raise or lower the signal
Summary of the method: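 Steps: transfect HepG2 with multiplexed cis-element reporter constructs; dose chemical 24 h; extract RNA with DNase treatment; reverse-transcribe, PCR-amplify, 6-FAM label, HpaI digest; separate fragments by capillary electrophoresis. Activity fitted both directions versus DMSO.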

[10] = molecular target: Hypoxia-inducible factor 1-alpha (Homo sapiens) (UniProt Q16665); test: ATG_HIF1a_CIS: Attagene CIS-FACTORIAL HepG2 Assay for human Hypoxia Inducible Factor 1 (HIF1A) (AID 2282951); settings: HepG2 Attagene cis-factorial HIF1a reporter transcription; actives raise or lower the signal
Summary of the method: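 Transient MRTU transfection of human HepG2 liver cells, 24 h compound treatment, then total RNA isolation, oligo(dT) reverse transcription, PCR amplification, fluorescent labelling and capillary electrophoresis of reporter fragments. Gain or loss relative to DMSO.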

[11] = molecular target: Hepatocyte nuclear factor 6 (Homo sapiens) (UniProt Q9UBC0); test: ATG_HNF6_CIS: Attagene CIS-FACTORIAL HepG2 Assay for human Hepatocyte Nuclear Factor 6 (HNF6) (AID 2282952); settings: HepG2 Attagene cis-factorial HNF6 reporter transcription; actives raise or lower the signal
Summary of the method: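 Activity values derive from bidirectional fitting against DMSO of reporter mRNA levels, measured by capillary electrophoresis of labelled RT-PCR products from HepG2 cells exposed 24 h.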

[12] = molecular target: Heat shock factor protein 1 (Homo sapiens) (UniProt Q00613); test: ATG_HSE_CIS: Attagene CIS-FACTORIAL HepG2 Assay for human Heat Shock Transcription Factor 1 (HSE) (AID 2282953); settings: HepG2 HSE cis-reporter, Attagene RNA transcription; actives raise or lower the signal
Summary of the method: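 Cells were transfected with cis-element-driven reporter constructs, dosed for 24 h, then total RNA was reverse-transcribed and reporter cDNA amplified, FAM-labelled and digested with HpaI. Fragments were resolved by capillary electrophoresis; gain or loss was fitted against DMSO.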

[13] = ATG_MRE_CIS: Attagene CIS-FACTORIAL HepG2 Assay for human Metal Responsive Element (MRE) (AID 2282954); settings: HepG2 MRE cis-reporter transcription, Attagene multiplex; actives raise or lower the signal
Summary of the method: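 Cells were transfected with cis-promoter reporter transcription units, then dosed for 24 h. RNA was reverse-transcribed, amplified, fluorescently labelled and resolved by capillary electrophoresis, and activity was fitted in both directions relative to DMSO.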

[14] = ATG_PBREM_CIS: Attagene CIS-FACTORIAL HepG2 Assay for human Phenobarbital-responsive Enhancer Module (PBREM) (AID 2282955); settings: HepG2 PBREM cis-reporter, Attagene multiplexed transcription; actives raise or lower the signal
Summary of the method: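 Endogenous transcription factors in human liver HepG2 cells drive a PBREM cis-element reporter, whose transcript level after 24 h treatment is quantified by RT-PCR with capillary electrophoresis; activity fitted in both directions against DMSO.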

[15] = molecular target: Paired box protein Pax-6 (Homo sapiens) (UniProt P26367); test: ATG_Pax6_CIS: Attagene CIS-FACTORIAL HepG2 Assay for human Paired Box 6 (PAX6) (AID 2282956); settings: HepG2 CIS-FACTORIAL PAX6 reporter transcription, RNA readout; actives raise or lower the signal
Summary of the method: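 Fluorescent RT-PCR products separated by capillary electrophoresis report PAX6-linked promoter mRNA in HepG2 cells 24 h post-dose. Curves fitted bidirectionally, DMSO as negative control.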

[16] = ATG_PXRE_CIS: Attagene CIS-FACTORIAL HepG2 Assay for human Pregnane X Receptor Element (PXRE) (AID 2282957); settings: HepG2 Attagene CIS-FACTORIAL PXRE reporter, mRNA; actives raise or lower the signal
Summary of the method: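 Fluorescent capillary electrophoresis of amplified reporter cDNA gave the signal, collected 24 h after dosing HepG2 cells that held transfected cis-element reporter constructs.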

[17] = ATG_RORE_CIS: Attagene CIS-FACTORIAL HepG2 Assay for human RAR-related Orphan Receptor Element (RORE) (AID 2282959); settings: HepG2 Attagene cis-factorial RORE reporter, mRNA; actives raise or lower the signal
Summary of the method: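 Transient MRTU transfection of human HepG2 liver cells (FuGene 6); 24 h compound exposure; TriZol RNA, oligo(dT) RT, PCR, FAM labeling, HpaI cut, CE fragment analysis. DMSO = negative control/baseline.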

[18] = ATG_FoxO_CIS: Attagene CIS-FACTORIAL HepG2 Assay for human Forkhead box O (FoxO) (AID 2282943); settings: HepG2 Attagene cis-reporter, FoxO element, mRNA; actives raise or lower the signal
Summary of the method: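 HepG2 cells transiently transfected with cis-promoter-driven multiple reporter transcription units; 24 h after chemical dosing, reporter mRNA quantified by RT-PCR, fluorescent primer extension, HpaI digestion and capillary electrophoresis. Bidirectional fitting versus DMSO baseline.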

[19] = molecular target: Bile acid receptor (Homo sapiens) (UniProt Q96RI1); test: ATG_IR1_CIS: Attagene CIS-FACTORIAL HepG2 Assay for human Nuclear Receptor Subfamily 1 Group H Member 4 (NR1H4), IR1 submotif (AID 2282946); settings: IR1 reporter transcription, actives raise or lower the signal
Summary of the method: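 Readout: reporter transcript levels by RT-PCR with fluorescent capillary electrophoresis, from HepG2 cells transiently transfected with multiplexed cis-regulated reporters and dosed 24 h. Gain- or loss-of-signal fitted versus DMSO negative control.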

[20] = ATG_PPRE_CIS: Attagene CIS-FACTORIAL HepG2 Assay for human Peroxisome Proliferator-activated Response Element (PPRE) (AID 2282958); settings: HepG2 PPRE cis-element reporter, Attagene transcription factor profiling; actives raise or lower the signal
Summary of the method: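 HepG2, transient MRTU transfection (cis promoter elements, endogenous TFs). 24 h dosing. RNA → oligo(dT) RT → PCR → 6-FAM primer extension → HpaI digest → CE. Bidirectional fit vs DMSO.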

Measured: AC50

Sequence of Hepatocyte nuclear factor 6 (Homo sapiens) (Q9UBC0 whole entry, looked up): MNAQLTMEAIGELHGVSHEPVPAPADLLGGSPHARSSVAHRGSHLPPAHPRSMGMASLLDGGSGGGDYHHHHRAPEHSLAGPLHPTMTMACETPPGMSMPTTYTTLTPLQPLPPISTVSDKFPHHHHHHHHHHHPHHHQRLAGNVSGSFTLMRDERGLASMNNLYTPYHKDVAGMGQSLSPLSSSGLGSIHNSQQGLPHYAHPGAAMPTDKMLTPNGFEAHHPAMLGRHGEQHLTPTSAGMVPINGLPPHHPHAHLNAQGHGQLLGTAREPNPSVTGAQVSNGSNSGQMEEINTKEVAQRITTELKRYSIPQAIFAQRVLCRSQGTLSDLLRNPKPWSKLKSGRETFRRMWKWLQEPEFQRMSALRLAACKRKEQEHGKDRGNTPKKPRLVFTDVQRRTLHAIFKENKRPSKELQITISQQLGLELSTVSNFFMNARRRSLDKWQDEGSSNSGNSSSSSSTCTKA
Sequence of Hepatocyte nuclear factor 3-beta (Homo sapiens) (Q9Y261 whole entry, looked up): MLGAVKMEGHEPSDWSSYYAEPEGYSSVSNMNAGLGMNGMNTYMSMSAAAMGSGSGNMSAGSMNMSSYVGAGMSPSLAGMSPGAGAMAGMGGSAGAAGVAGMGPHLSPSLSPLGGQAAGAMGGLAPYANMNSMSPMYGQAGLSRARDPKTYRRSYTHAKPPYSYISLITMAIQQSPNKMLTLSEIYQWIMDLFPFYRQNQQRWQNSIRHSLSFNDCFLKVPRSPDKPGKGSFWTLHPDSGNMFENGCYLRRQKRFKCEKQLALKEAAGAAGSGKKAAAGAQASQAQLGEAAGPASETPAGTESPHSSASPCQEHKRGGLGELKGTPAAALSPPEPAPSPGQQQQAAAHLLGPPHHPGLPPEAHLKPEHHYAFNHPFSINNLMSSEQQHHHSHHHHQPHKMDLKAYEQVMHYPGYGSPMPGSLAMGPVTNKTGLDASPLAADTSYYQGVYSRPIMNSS
Sequence of Heat shock factor protein 1 (Homo sapiens) (Q00613 whole entry, looked up, the tested form may be a part): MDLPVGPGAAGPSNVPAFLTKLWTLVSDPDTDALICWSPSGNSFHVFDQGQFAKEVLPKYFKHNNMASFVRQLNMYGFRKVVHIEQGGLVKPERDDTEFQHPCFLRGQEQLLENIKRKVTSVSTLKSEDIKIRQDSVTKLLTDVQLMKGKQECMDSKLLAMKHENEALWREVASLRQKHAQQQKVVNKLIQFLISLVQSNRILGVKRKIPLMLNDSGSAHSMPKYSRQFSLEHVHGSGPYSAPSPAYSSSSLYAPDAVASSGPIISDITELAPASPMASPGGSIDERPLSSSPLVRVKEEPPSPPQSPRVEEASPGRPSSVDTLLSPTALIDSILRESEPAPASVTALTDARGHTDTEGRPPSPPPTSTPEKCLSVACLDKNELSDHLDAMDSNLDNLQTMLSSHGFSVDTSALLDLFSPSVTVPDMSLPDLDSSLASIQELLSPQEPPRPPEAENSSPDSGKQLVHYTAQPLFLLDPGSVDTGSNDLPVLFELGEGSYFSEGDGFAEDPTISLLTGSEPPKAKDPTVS
Sequence of Paired box protein Pax-6 (Homo sapiens) (P26367 whole entry, looked up): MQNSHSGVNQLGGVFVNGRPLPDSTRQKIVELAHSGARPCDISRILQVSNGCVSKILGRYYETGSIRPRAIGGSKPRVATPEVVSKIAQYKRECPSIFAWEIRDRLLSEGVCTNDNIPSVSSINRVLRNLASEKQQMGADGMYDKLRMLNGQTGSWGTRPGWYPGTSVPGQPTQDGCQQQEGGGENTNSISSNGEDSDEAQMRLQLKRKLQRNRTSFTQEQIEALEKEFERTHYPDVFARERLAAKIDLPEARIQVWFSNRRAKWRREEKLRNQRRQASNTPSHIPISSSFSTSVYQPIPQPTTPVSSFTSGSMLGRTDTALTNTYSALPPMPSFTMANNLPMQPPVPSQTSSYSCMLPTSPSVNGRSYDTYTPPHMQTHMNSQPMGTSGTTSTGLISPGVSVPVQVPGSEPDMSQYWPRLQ
Sequence of Hypoxia-inducible factor 1-alpha (Homo sapiens) (Q16665 whole entry, looked up, the tested form may be a part): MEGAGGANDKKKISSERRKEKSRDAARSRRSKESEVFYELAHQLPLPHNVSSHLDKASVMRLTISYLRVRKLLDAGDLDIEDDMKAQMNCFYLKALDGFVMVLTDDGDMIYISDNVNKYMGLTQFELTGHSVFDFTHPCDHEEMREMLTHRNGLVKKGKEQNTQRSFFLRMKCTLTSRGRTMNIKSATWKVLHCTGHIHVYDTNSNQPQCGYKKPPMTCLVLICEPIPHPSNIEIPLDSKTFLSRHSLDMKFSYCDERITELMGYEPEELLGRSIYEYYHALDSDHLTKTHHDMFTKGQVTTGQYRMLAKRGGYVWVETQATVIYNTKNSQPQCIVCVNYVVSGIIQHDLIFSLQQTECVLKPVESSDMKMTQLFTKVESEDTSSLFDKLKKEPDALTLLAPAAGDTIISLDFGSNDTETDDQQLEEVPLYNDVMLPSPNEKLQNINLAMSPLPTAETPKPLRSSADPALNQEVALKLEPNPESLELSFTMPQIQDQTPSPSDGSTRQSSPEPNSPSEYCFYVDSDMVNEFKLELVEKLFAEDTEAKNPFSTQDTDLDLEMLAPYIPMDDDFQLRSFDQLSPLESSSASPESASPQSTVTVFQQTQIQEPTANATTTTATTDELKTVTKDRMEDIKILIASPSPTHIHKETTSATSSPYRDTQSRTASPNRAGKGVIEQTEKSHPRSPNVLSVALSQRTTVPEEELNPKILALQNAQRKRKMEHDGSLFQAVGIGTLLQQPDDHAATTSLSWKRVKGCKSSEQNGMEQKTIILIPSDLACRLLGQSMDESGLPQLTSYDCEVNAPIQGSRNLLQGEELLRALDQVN
Sequence of Bile acid receptor (Homo sapiens) (Q96RI1 whole entry, looked up): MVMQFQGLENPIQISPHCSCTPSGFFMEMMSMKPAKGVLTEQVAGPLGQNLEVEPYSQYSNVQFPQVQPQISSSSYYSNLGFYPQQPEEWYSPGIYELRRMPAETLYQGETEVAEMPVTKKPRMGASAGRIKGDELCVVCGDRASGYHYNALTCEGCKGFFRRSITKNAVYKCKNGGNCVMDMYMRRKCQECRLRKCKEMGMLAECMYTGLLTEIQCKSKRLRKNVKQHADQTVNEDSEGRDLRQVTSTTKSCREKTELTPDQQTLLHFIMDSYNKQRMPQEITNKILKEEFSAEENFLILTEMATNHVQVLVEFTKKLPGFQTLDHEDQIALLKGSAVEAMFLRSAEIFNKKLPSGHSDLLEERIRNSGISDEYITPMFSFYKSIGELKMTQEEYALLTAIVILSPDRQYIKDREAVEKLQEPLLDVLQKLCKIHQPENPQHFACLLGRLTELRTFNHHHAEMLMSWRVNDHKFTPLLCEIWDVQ

CCCSP(=S)(OCC)Oc1ccc(Cl)cc1Cl (configuration not stated)
active: [1] 10.3 µM | [16] 2.72 µM
inactive: [2] | [3] | [4] | [5] | [6] | [7] | [8] | [9] | [10] | [11] | [12] | [13] | [14] | [15] | [17]

CC(C)CC(C)(c1ccc(O)cc1)c1ccc(O)cc1
inactive: [2] | [3] | [18] | [4] | [5] | [19] | [6] | [8] | [9] | [10] | [11] | [14] | [17]
active: [7] 11.1 µM | [12] 17 µM | [13] 16.6 µM | [15] 17.2 µM | [16] 2.92 µM | [20] 15.3 µM

O=C1C[C@@H]2OCC=C3CN4CC[C@]56c7ccccc7N1[C@H]5[C@H]2[C@H]3C[C@H]46
active: [16] 44.6 µM and 10.9 µM
inactive: [2] | [3] | [18] | [4] | [5] | [7] | [8] | [11] | [12] | [13] | [14] | [15] | [17]

CC(C)(C)c1ccccc1O
active: [8] 170 µM | [10] 182 µM | [11] 147 µM | [13] 149 µM | [15] 165 µM | [17] 160 µM
inactive: [2] | [3] | [18] | [4] | [5] | [6] | [7] | [9] | [12] | [14] | [20]
